Laboratory results taken from PubChem BioAssay (NCATS).
Records with an inconclusive call do not appear. Active and inactive are the calls of the source. Calls follow the shape of the dose curve; as a rule, active = well fitted curve in the direction sought with a large enough effect; inconclusive = small, poorly fitted or top-dose-only effect, or another doubt; inactive = no such curve, though single readings can be large; an effect the other way counts as inactive or inconclusive.

What was measured:
[1] = SDT Cancer Cell Toxicity qHTS against the NCATS CANVASS Library (AID 1347365); conditions: SDT dog glioma viability, ATP luminescence, 72 h; also: potency is read from the fitted curve at half-maximal effect; nearly all actives have a fitted effect of over 60% in size
Source text: Natural products and their derivatives continue to be wellsprings of nascent therapeutic potential. However, many laboratories have limited resources for biological evaluation, leaving their previously isolated or synthesized compounds largely or completely untested. To address this issue, the Canvass library of natural products was assembled (https://tripod.nih.gov/canvass), in collaboration with academic and industry researchers, for quantitative high-throughput screening (qHTS) across a diverse set of cell-based and biochemical assays. […] The library was formatted into 1536-well plates and evaluated in 50 qHTS (in an 11-pnt concentration series) bioassays with broad scope of disease-relevant mechanisms. The resulting data set from 50 different assays was then systematically analyzed to identify overall trends and specific natural products with interesting biological activities. […] This assay uses ATP (luminescence) content to measure the cytotoxiciy of compounds on SDT dog glioma cancer cell line. […]
Cancer Cell Toxicity qHTS protocol: for cell lines G06, J3T, and SDT. […] Luminescence signal was acquired via the ViewLux plate reader (PerkinElmer) using a clear emission filter, 2 sec exposure, and 1x binning settings.

[2] = qHTS for ATAD5 Agonist screened against the NCATS CANVASS Library (AID 1347367); conditions: HEK293T ATAD5-luciferase reporter, luminescence, 16 h; series mostly up to 46.1 µM;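 also: luciferase reporter driven by ATAD5 which rises upon DNA damage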
Method in brief: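 HEK293T-ATAD5 luc reporter; 2000 cells/well; 5hr settle; cpd 11-pt qHTS; 16hr 37C 5% CO2 dark; viability by CellTiter-Fluor (AFC fluorescence); then luciferase luminescence, 30min RT.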

[3] = G06 Cancer Cell Toxicity qHTS against the NCATS CANVASS Library (AID 1347368); conditions: G06 dog glioma cells, viability ATP luminescence, 72 h; also: potency is read from the fitted curve at half-maximal effect; nearly all actives have a fitted effect of over 60% in size
Method in brief: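 Quantitative HTS in G06 cells (dog glioma): 72 hr treatment, 11 concentrations, then ATP-based luminescent viability readout; bortezomib 0.1 nM–4.6 uM final as reference.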

[4] = MCF7 Cancer Cell Toxicity qHTS against the NCATS CANVASS Library (AID 1347369); conditions: MCF7 viability, ATP luminescence (CellTiter-Glo), 72 h; also: potency is read from the fitted curve at half-maximal effect
Method in brief: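 Cells seeded at 500/well, then compound pinned. Plates incubated 72 hr at 37C, 5% CO2. CellTiterGlo added; luminescence read.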

[5] = J3T Cancer Cell Toxicity qHTS against the NCATS CANVASS Library (AID 1347371); conditions: J3T dog glioma viability, ATP luminescence, 72 h; also: potency is read from the fitted curve at half-maximal effect
Method in brief: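 ATP-based cytotoxicity in canine J3T cells: 72 hr exposure at 37C, 11-point titration, CellTiterGlo luminescent detection.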

[6] = target: Nuclear receptor subfamily 1 group I member 3 (Homo sapiens) (UniProt Q14994); experiment: qHTS for Constitutive Androstane Receptor (CAR) Antagonist screened against the NCATS CANVASS Library (AID 1347372); conditions: HepG2-hCAR-CYP2B6 luciferase, CITCO-stimulated antagonist mode; series mostly up to 46.1 µM;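 also: cells stimulated with 50 nM CITCO agonist so inhibition reflects antagonism; luciferase from CYP2B6 promoter reporter driven by hCAR in HepG2 cells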
Chain of Nuclear receptor subfamily 1 group I member 3 (Homo sapiens) (Q14994 whole entry, looked up): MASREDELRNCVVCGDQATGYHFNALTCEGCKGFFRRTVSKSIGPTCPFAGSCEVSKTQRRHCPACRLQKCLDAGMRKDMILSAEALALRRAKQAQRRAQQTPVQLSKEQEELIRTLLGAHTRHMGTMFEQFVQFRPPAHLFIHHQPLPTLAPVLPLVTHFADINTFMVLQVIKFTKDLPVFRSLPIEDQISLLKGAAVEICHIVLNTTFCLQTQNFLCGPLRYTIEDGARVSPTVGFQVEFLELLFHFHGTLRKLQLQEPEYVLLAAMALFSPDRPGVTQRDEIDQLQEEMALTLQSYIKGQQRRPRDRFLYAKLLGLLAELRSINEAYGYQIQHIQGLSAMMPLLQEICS
Method in brief: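 Cells were seeded and left 4hr to attach, then received compound at 11 concentrations and 50 nM CITCO. Following 24hr incubation, fluorescence viability and luciferase luminescence were read sequentially.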

[7] = target: Nuclear receptor subfamily 1 group I member 3 (Homo sapiens) (UniProt Q14994); experiment: qHTS for Constitutive Androstane Receptor (CAR) Agonist screened against the NCATS CANVASS Library (AID 1347373); conditions: HepG2-hCAR-CYP2B6 luciferase reporter, ONE-Glo luminescence; series mostly up to 46.1 µM;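 also: every well also contained 1.5 µM PK11195 alongside the test compound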
Method in brief: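 In an 11-point concentration series, compounds were incubated 24hr with HepG2 cells carrying hCAR and a CYP2B6-2.2kb reporter, with PK11195 at 1.5uM final. A CellTiter-Fluor viability read preceded the ONE-Glo luminescence read.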

[8] = 10-beta competent E. coli microbial cell viability qHTS against the NCATS CANVASS Library (AID 1347376); conditions: E. coli 10-beta viability, BacTiter-Glo ATP luminescence, overnight; series mostly up to 46.1 µM
Method in brief: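 Overnight 37C exposure of 10-beta E. coli (0.2 OD) to an 11-point concentration series; ATP-based luminescence after 20 min room-temperature reagent incubation; daunomycin as control.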

[9] = DH5-alpha competent E. coli microbial cell viability qHTS against the NCATS CANVASS Library (AID 1347377); conditions: BacTiter-Glo ATP luminescence, overnight; series mostly up to 46.1 µM
Method in brief: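 Overnight incubation at 37C, 5% CO2 of E. coli DH5-alpha (diluted to 0.2 OD) with compounds precedes BacTiter-Glo addition. Luminescence, acquired after 20 min at room temperature, reflects viable-cell ATP.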

[10] = qHTS for H2AX Agonists against the NCATS CANVASS Library (AID 1347378); conditions: CHO-K1 H2AX phosphorylation, HTRF TR-FRET, 3 h;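 also: phospho-H2AX S139 level in CHO-K1 lysates by TR-FRET emission ratio; potency is read from the fitted curve at half-maximal effect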
Method in brief: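 CHO-K1, 1000 cells/well, o/n 37C; cpd several conc, 3 hr 37C, 0.76% DMSO; lyse 30 min RT; cryptate anti-pH2AX(S139) + d2 anti-H2AX, 24 hr RT; HTRF 665/620.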

Measured: Potency

C=C1C(=O)O[C@H]2[C@H]1CC/C(C)=C/CC[C@@]1(C)O[C@@H]21
active: [1] 8.33 µM | [3] 9.35 µM | [4] 7.39 µM | [5] 16.6 µM | [10] 4.86 µM
inactive: [2] | [6] | [7] | [8] | [9]
